Activity calls are given as the source filed them.

Assay [1] can be described thus: resazurin metabolic signal in HepG2 cells – cell-based, resazurin fluorescence, 24 h, PK04 Diversity Set, profiling panel (AID 1172). Further: test concentration not given here. As to conditions: HepG2 viability, higher = more signal. (In general: The colour change of resazurin is a common sign of viable cells or microbes.)
Assay [2] in a line: budding yeast growth changes without added modifier – OD600, strain BY4716, 24 h, basal condition, primary screen (AID 1173). Conditions: S. cerevisiae BY4716 growth, OD600, 24 h; higher = more signal, called active from +8 up or from −8 down.
A short description of assay [3]: viability profiling in MM1S myeloma cells – cell-based, resazurin fluorescence, basal, 24 h, PK04 Diversity Set, profiling panel (AID 1174).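 Further: MM1S multiple myeloma cell line; test concentration not given here.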 Conditions: higher = more signal, called active from +8 up or from −8 down.
For assay [4], the target named is Dihydroorotate dehydrogenase (quinone), mitochondrial (Plasmodium falciparum (isolate 3D7)) (UniProt Q08210). The assay is described as follows: inhibition of P. falciparum DHODH – biochemical, C-terminal His tag, absorbance 600 nm, primary screen (AID 1175).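 Further: recombinant parasite enzyme with a five histidine tag at its C terminus; test concentration not given here.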 Conditions: PfDHODH enzyme, DCIP absorbance 600 nm; higher = more signal, called active from +8 up or from −8 down.
Sequence of Dihydroorotate dehydrogenase (quinone), mitochondrial (Plasmodium falciparum (isolate 3D7)) (Q08210 whole entry, looked up): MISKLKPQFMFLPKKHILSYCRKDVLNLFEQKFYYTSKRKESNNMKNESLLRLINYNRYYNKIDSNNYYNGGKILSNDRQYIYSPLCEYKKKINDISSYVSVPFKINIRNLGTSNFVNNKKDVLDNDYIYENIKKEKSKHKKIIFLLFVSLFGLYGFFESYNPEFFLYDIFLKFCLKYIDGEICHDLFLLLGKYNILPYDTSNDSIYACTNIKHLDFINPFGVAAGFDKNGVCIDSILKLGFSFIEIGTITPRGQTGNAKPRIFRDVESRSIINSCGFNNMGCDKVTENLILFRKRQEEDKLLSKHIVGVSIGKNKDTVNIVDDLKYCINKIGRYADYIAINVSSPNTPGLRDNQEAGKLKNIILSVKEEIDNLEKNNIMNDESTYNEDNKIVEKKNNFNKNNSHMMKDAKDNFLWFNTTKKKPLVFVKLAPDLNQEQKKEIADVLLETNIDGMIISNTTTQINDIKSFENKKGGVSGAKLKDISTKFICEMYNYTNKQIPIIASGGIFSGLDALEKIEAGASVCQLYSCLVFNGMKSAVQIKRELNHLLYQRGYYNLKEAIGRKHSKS

Assay [5] can be described thus: growth modulation of vineyard yeast isolate – strain RM11-1a, OD600, basal, 24 h, primary screen (AID 1177).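 Further: cultures grown under basal conditions with no added stressor; test concentration not given here.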 Conditions: S. cerevisiae RM11-1a growth, OD600, 24 h; higher = more signal, called active from +8 up or from −8 down.
Assay [6] in a line: growth of efflux-deficient E. coli DRC39 – strain DRC39, OD650, 24 h, E. coli filamentation inducers, primary screen (AID 1178).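 Further: growth measured as culture turbidity by optical density at 650 nm; test concentration not given here.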 Conditions: E. coli DRC39 acrAB, higher = more signal, called active from +8 up or from −8 down.
Assay [7] can be described thus: growth of efflux-deficient E. coli DRC39 – strain DRC39, OD650, 48 h, E. coli filamentation inducers, primary screen (AID 1179).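 Further: screen aims at cell division blockers that make cells filament.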 Conditions: E. coli DRC39 delta-acrAB growth, higher = more signal, called active from +8 up or from −8 down.
Assay [8] can be described thus: viability profiling in RPMI8226 myeloma cells – cell-based, resazurin fluorescence, basal, 24 h, PK04 Diversity Set, profiling panel (AID 1180).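 Further: RPMI8826 multiple myeloma cell line at 5000 cells per well; test concentration not given here.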 Conditions: higher = more signal.
The target of assay [9] is E3 ubiquitin-protein ligase XIAP (Homo sapiens) (UniProt P98170). The experiment in a line: small molecules binding XIAP protein – biophysical, small-molecule microarray, fluorescence 635 nm, primary screen (AID 1181).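 Further: score merges 667 nm emission and signal to noise over triplicate slides.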 Conditions: higher = more signal.
Sequence of E3 ubiquitin-protein ligase XIAP (Homo sapiens) (P98170 whole entry, looked up): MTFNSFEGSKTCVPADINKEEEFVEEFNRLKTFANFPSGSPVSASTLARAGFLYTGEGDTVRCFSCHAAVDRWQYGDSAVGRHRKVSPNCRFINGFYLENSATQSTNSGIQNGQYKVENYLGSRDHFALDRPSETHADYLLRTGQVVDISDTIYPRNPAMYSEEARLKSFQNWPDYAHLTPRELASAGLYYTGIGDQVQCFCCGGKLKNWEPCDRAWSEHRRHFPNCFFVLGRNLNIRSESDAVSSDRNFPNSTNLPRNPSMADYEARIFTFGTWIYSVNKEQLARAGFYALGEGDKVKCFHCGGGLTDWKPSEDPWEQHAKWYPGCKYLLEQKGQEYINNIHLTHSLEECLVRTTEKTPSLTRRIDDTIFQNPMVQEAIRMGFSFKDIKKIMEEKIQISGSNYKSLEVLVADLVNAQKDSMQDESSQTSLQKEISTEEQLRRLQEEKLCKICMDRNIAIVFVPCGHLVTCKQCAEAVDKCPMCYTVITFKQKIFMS

For `O=C(CS)NCCCCCNC(=O)[C@H]1C[C@H]2C(=O)N[C@@H](Cc3ccccc3)C(=O)N2[C@H]1c1ccc(O)cc1`, the z-score is 0.0833 in assay [1]; 0.359 (inactive) in assay [2]; 1.19 (inactive) in assay [3]; 0.895 (inactive) in [5]; 0.394 (inactive) in assay [6]; 0.102 (inactive) in assay [7]. Also, the z-score in [8] worked out at 0.833. Moreover, the composite z-score is 0.44 (inactive) in assay [4] and 0.0123 in [9].
Consider `Cc1ccc(N2C(=O)c3ccccc3[C@@H](C(=O)NCc3ccccc3)[C@@H]2c2ccc(CO)cc2)nc1`, for which the z-score was 0.138 in assay [1]; 0.0819 (inactive) in assay [2]; 1.36 (inactive) in assay [3]; 1.11 (inactive) in [5]; -0.0753 (inactive) in [6]; -0.0787 (inactive) in assay [7]. Also, the z-score in assay [8] worked out at 1.06. Further, the composite z-score was 0.787 (inactive) in assay [4] and 0.02 in assay [9].
On to `CN(C)CCCC[C@@H]1NC(=O)[C@@H]2C[C@H](C(=O)O)[C@H](c3ccc(O)cc3)N2C1=O`, for which the z-score in [1] was -1.15; in assay [2] it was -0.976 (inactive); in assay [3], 1.2 (inactive); in assay [5] it was -0.422 (inactive); in assay [6], 0.994 (inactive); in assay [7], -0.0998 (inactive). In addition, the z-score in [8] turned out to be 0.493. In addition, the composite z-score in [4] was -0.621 (inactive); in [9] it was 0.101.
On to `COc1cccc([C@@H]2[C@@H](C)CC[C@H]3C(=O)N4[C@H](c5cccc(OC)c5)[C@@H](C)CC[C@H]4C(=O)N23)c1`, for which the z-score was 1.96 in [1]; -2.76 (inactive) in assay [2]; 1.24 (inactive) in assay [3]; -3.28 (inactive) in assay [5]; 0.697 (inactive) in assay [6]; -1.17 (inactive) in assay [7]. In addition, the z-score in [8] turned out to be 1.42. Besides, the composite z-score in [4] was -1.35 (inactive); in assay [9], -0.0599.
As to `O=C1O[C@@H](c2ccccc2)[C@@H](c2ccccc2)N2[C@@H](c3ccccc3OCCO)[C@]3(C(=O)Nc4ccc(C#CC5=CCCCC5)cc43)[C@@H](C(=O)O)[C@H]12`, the z-score is 0.172 in assay [1]; -0.5 (inactive) in assay [2]; -2.81 (inactive) in assay [3]; 3.46 (inactive) in assay [5]; 0.175 (inactive) in assay [6]; 0.45 (inactive) in assay [7]. Besides, the z-score in [8] was -5.59. Moreover, the results for the composite z-score in [4] and in [9] were -4.84 (inactive) and 0.105, respectively.
As to `O=C1O[C@@H](c2ccccc2)[C@@H](c2ccccc2)N2[C@@H](c3ccc(O)cc3)[C@]3(C(=O)Nc4ccccc43)[C@@H](C(=O)N3CCN(c4ncccn4)CC3)[C@H]12`, the z-score is 0.838 in assay [1]; -0.863 (inactive) in assay [2]; -0.798 (inactive) in assay [3]; -0.0045 (inactive) in assay [5]; 0.208 (inactive) in assay [6]; 1.05 (inactive) in assay [7]. The z-score in assay [8] is -0.442. Besides, the results for the composite z-score in assay [4] and in assay [9] were -0.63 (inactive) and -0.311, respectively.
Regarding `C=CCC(OC(C)=O)[C@@H]1[C@@H](N(Cc2ccc(-c3ccccc3)cc2)C(=O)c2ccc(C)cc2)c2cc(OCCCO)ccc2N1C(=O)c1ccc(-c2ccccc2)cc1` (stereo partly specified), the z-score in assay [1] was 2.15; in assay [2], -1.71 (inactive); in assay [3] it was 1.55 (inactive); in assay [5], -3.45 (inactive); in assay [6], 2.05 (inactive); in [7], 1.27 (inactive). Further, the z-score in assay [8] was 1.51. Besides, the composite z-score was -1.08 (inactive) in assay [4] and -0.467 in [9].
As to `C=C(CCCC)C(=O)CC[C@@H](OC(=O)c1cccnc1)c1cccc(OCCO)c1`, the z-score in assay [1] was 0.147; in [2], -1.41 (inactive); in [3], -4.18 (inactive); in [5] it was 0.0831 (inactive); in assay [6], 1.24 (inactive); in assay [7] it was 0.543 (inactive). In addition, in assay [8], the z-score was -4.13. The composite z-score in assay [4] is -1.57 (inactive); in assay [9], -0.104.
For `C=CC(=O)O[C@@H](Cc1ccccc1)[C@H]1C2C=CCCC=C2CN1Cc1cccc(Cl)c1` (stereo partly specified), the z-score is 1.36 in assay [1]; -2.29 (inactive) in assay [2]; 0.399 (inactive) in assay [3]; -0.718 (inactive) in assay [5]; 2.63 (inactive) in assay [6]; 0.338 (inactive) in assay [7]. In assay [8], this molecule returned a z-score of 1.26. Also, the composite z-score in [4] was 0.566 (inactive); in assay [9], 0.348.
As to `C[C@@H]1C=CCC(=O)OC[C@H]2O[C@@H](C=C[C@@H]2O)[C@H](C)C=CCC(=O)OC[C@H]2O[C@H]1C=C[C@@H]2O`, the z-score in assay [1] was -0.269; in [2], -2.13 (inactive); in assay [3], 0.689 (inactive); in assay [5] it was -2.89 (inactive); in [6], 0.552 (inactive); in assay [7], -1.41 (inactive). This molecule also registered a z-score in assay [8] of 0.807. Further, the composite z-score in assay [4] was -3.68 (inactive); in [9] it was -0.039.
Consider `CCCNC(=O)[C@@H]1c2ccccc2C(=O)N(Cc2cc(F)cc(C(F)(F)F)c2)[C@H]1c1ccc(CO)cc1`, for which the z-score is 0.527 in assay [1]; -1.69 (inactive) in assay [2]; 0.919 (inactive) in assay [3]; -1.41 (inactive) in assay [5]; 1.4 (inactive) in [6]; 0.576 (inactive) in assay [7]. For the same molecule, in assay [8], the z-score came to 1.72. In addition, the values for the composite z-score in assay [4] and in assay [9] were -0.0769 (inactive) and -0.129, respectively.
As to `O=C1c2ccccc2[C@](Cc2ccccc2I)(C(=O)NCc2ccccc2)[C@H](c2ccc(CO)cc2)N1Cc1ccccc1C(F)(F)F`, the z-score in [1] was 0.716; in [2], -0.712 (inactive); in assay [3], 1.32 (inactive); in assay [5], 0.758 (inactive); in assay [6], 0.0438 (inactive); in [7], 0.0442 (inactive). Further, the z-score in assay [8] came out at 1.21. Also, the composite z-score in assay [4] was 0.309 (inactive); in assay [9], -0.17.
`CC(C)[Si](OCCCNS(=O)(=O)c1ccc(Br)cc1)(C(C)C)C(C)C`: the z-score is 1.49 in [1]; -1.79 (inactive) in assay [2]; 0.766 (inactive) in assay [3]; -2.85 (inactive) in [5]; 2.79 (inactive) in [6]; 2.3 (inactive) in assay [7]. Besides, the z-score in [8] was -1.26. Besides, the composite z-score in assay [4] was 0.0026 (inactive); in assay [9] it was -0.18.
As for `C[C@@H]1NC(=O)CC=C[C@@H](C)[C@@H]2C=C[C@H](O)[C@@H](COC(=O)[C@H](C)NC(=O)CC=C[C@@H](C)[C@@H]3C=C[C@H](O)[C@@H](COC1=O)O3)O2`, the z-score was -0.0969 in assay [1]; -2.21 (inactive) in assay [2]; 0.668 (inactive) in assay [3]; -1.76 (inactive) in assay [5]; 0.953 (inactive) in [6]; 0.264 (inactive) in assay [7]. Also, in assay [8], the z-score is 0.526. For the same molecule, the composite z-score in [4] was 0.633 (inactive); in [9] it was -0.135.
